The supplement of paper PMC10849652
The full data set covers some 8,800 targets. This sample favours those with a hit. About 0.5% of all pairs of compound and target were hits.

Assays:
Test in all cases: log2 fold change, soluble protein after heating vs DMSO (PISA); higher = thermal stabilisation; K562 lysate, 10 uM; active = over 0.2 and 3.5 SD of the protein, either way, in both replicates (recomputed)
lapatinib = compound: CS(=O)(=O)CCNCc1ccc(-c2ccc3ncnc(Nc4ccc(OCc5cccc(F)c5)c(Cl)c4)c3c2)o1 [lapatinib]
How it was run: (§1)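 Pellets of K562 cells were dounce-homogenised in PBS pH 7.4 with 1 mM MgCl2, and the crude extract was held at 1 mg/mL protein for a 30 min treatment with 10 μM compound. Aliquots were heated for 3 min over 48°C-58°C and pooled before NP-40 was added to 0.5% at 4°C. The supernatant from 21,000xg for 90 min was quantified by TMTpro 16plex LC-MS/MS with channel sums equalised. Values are reported from duplicates as log-two fold change in thermal stability relative to solvent controls.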

pictilisib = compound: CS(=O)(=O)N1CCN(Cc2cc3nc(-c4cccc5[nH]ncc45)nc(N4CCOCC4)c3s2)CC1 [pictilisib]
How it was run: as §1

crizotinib = compound: C[C@@H](Oc1cc(-c2cnn(C3CCNCC3)c2)cnc1N)c1c(Cl)ccc(F)c1Cl [crizotinib]
How it was run: as §1

[1] = compound: C[C@H](C1=CC=C(C=C1)C(=O)NC2=C3C=CNC3=NC=C2)N
How it was run: as §1

duvelisib = compound: C[C@H](Nc1ncnc2nc[nH]c12)c1cc2cccc(Cl)c2c(=O)n1-c1ccccc1 [duvelisib]
How it was run: as §1

gandotinib = compound: Cc1cc(Nc2cc(CN3CCOCC3)c3nc(C)c(Cc4ccc(Cl)cc4F)n3n2)n[nH]1 [gandotinib]
How it was run: as §1

tozasertib = compound: Cc1cc(Nc2cc(N3CCN(C)CC3)nc(Sc3ccc(NC(=O)C4CC4)cc3)n2)n[nH]1 [tozasertib]
How it was run: as §1

doramapimod = compound: Cc1ccc(-n2nc(C(C)(C)C)cc2NC(=O)Nc2ccc(OCCN3CCOCC3)c3ccccc23)cc1 [doramapimod]
How it was run: as §1

bafetinib = compound: Cc1ccc(NC(=O)c2ccc(CN3CC[C@H](N(C)C)C3)c(C(F)(F)F)c2)cc1Nc1nccc(-c2cncnc2)n1 [bafetinib]
How it was run: as §1

[2] = compound: Cc1cccc(CC(=O)N2CCc3c2ccc(-c2cn(C)c4ncnc(N)c24)c3F)n1
How it was run: as §1

nilotinib = compound: Cc1cn(-c2cc(NC(=O)c3ccc(C)c(Nc4nccc(-c5cccnc5)n4)c3)cc(C(F)(F)F)c2)cn1 [nilotinib]
How it was run: as §1

[3] = compound: Cc1nc(Nc2n[nH]c3c2CN(C(=O)N[C@H](CN(C)C)c2ccccc2)C3(C)C)c2sccc2n1
How it was run: as §1

dasatinib = compound: Cc1nc(Nc2ncc(C(=O)Nc3c(C)cccc3Cl)s2)cc(N2CCN(CCO)CC2)n1 [dasatinib]
How it was run: as §1

[4] = compound: Cc1ncc(-c2ccnc(Nc3ccc(S(C)(=O)=O)cc3)n2)n1C(C)C
How it was run: as §1

[5] = compound: Cn1cc(-c2ccc3c(c2)CCN3C(=O)Cc2cccc(C(F)(F)F)c2)c2c(N)ncnc21
How it was run: as §1

quisinostat = compound: Cn1cc(CNCC2CCN(c3ncc(C(=O)NO)cn3)CC2)c2ccccc21 [quisinostat]
How it was run: as §1

tipifarnib = compound: Cn1cncc1[C@@](N)(c1ccc(Cl)cc1)c1ccc2c(c1)c(-c1cccc(Cl)c1)cc(=O)n2C [tipifarnib]
How it was run: as §1

[6] = compound: NC(=O)Nc1cc(-c2cccc(F)c2)sc1C(=O)N[C@H]1CCCNC1
How it was run: as §1

[7] = compound: NC(=O)c1cnc(N[C@@H]2CCCC[C@@H]2N)nc1Nc1cccc(-n2nccn2)c1
How it was run: as §1

[8] = compound: NC1(c2ccc(-c3nc4ccn5c(=O)[nH]nc5c4cc3-c3ccccc3)cc2)CCC1
How it was run: as §1

Measured: log2 fold change

PI4KA (UniProt P42356)
UniProt P42356, sequence (P42356 whole entry, looked up): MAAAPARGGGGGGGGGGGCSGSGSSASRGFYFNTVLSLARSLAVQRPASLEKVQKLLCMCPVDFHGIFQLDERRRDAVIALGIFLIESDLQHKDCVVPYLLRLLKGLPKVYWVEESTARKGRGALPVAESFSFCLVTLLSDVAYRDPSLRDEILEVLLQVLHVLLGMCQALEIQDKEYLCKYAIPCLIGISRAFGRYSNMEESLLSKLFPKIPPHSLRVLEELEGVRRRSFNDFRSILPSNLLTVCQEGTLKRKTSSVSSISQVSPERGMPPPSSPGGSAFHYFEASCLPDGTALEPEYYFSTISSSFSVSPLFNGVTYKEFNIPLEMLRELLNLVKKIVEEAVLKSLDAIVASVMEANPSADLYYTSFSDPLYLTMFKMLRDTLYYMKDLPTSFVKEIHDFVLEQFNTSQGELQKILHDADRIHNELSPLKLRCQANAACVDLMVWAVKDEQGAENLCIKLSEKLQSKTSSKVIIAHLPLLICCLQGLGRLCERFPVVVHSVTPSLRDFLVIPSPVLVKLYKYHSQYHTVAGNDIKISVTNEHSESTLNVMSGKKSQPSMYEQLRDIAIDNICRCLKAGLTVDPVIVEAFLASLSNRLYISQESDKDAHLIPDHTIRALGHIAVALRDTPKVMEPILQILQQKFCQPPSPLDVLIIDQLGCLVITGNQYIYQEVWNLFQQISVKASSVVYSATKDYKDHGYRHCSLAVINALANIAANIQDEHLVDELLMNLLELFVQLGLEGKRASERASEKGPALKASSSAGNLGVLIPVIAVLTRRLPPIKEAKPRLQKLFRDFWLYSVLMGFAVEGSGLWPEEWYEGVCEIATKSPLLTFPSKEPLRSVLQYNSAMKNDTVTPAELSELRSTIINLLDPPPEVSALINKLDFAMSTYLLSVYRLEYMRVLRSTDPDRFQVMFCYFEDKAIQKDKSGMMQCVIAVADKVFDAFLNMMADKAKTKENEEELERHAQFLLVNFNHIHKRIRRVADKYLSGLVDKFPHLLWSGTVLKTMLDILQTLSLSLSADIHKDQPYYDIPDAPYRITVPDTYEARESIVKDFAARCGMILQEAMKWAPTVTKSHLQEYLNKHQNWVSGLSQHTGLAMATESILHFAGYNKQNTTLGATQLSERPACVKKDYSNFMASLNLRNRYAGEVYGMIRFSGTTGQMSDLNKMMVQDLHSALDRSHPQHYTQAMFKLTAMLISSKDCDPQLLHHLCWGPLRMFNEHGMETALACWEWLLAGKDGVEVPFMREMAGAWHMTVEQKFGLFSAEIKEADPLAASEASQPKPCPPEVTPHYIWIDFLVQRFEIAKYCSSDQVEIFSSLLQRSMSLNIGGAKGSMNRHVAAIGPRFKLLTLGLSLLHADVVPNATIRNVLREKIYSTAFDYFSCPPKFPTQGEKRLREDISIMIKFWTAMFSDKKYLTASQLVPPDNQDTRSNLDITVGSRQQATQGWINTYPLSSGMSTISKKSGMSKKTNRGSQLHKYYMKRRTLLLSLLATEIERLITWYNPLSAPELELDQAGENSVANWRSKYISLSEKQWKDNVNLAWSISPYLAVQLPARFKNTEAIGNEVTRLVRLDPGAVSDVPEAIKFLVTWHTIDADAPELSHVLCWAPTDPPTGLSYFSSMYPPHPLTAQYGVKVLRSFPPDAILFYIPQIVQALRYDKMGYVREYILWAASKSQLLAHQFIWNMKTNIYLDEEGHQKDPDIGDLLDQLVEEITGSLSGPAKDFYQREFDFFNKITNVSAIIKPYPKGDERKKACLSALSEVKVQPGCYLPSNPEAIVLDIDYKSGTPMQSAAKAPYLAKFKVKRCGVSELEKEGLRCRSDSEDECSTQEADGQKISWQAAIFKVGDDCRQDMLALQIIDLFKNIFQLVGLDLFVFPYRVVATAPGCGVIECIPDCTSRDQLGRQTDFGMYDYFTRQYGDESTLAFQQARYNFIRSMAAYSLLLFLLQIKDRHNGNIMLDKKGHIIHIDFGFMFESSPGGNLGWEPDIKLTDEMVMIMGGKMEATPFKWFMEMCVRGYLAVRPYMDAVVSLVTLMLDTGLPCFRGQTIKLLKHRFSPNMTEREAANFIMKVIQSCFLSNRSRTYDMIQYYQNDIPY
inactive: lapatinib -0.03 | pictilisib 0.097 | crizotinib -0.005 | [1] -0.043 | duvelisib 0.189 | gandotinib -0.033 | tozasertib 0.013 | doramapimod -0.002 | bafetinib -0.075 | [2] 0.073 | nilotinib -0.025 | [3] 0.055 | dasatinib -0.098 | [4] 0.015 | [5] 0.043 | quisinostat -0.076 | tipifarnib -0.031 | [6] 0.041 | [7] 0.003 | [8] 0.019

PGLS (UniProt O95336)
inactive: lapatinib 0.068 | pictilisib 0.011 | crizotinib 0 | [1] 0.206 | duvelisib 0.033 | gandotinib -0.084 | tozasertib 0.008 | doramapimod 0.004 | bafetinib -0.031 | [2] -0.14 | nilotinib 0.008 | [3] -0.021 | dasatinib 0.001 | [4] 0.168 | [5] 0.022 | quisinostat 0.017 | tipifarnib -0.013 | [6] -0.017 | [7] -0.073 | [8] 0.014

PTMA (UniProt P06454)
inactive: lapatinib -0.059 | pictilisib -0.014 | crizotinib 0.08 | duvelisib 0.009 | gandotinib -0.277 | tozasertib 0.012 | doramapimod -0.031 | bafetinib 0.058 | nilotinib 0.008 | [3] -0.046 | dasatinib 0.056 | [4] 0.019 | [5] -0.025 | quisinostat 0.047 | tipifarnib 0.045 | [6] 0.017 | [7] 0.032 | [8] -0.006
active: [1] 0.505 | [2] -0.375

PDXK (UniProt O00764)
UniProt O00764, sequence (O00764 whole entry, looked up): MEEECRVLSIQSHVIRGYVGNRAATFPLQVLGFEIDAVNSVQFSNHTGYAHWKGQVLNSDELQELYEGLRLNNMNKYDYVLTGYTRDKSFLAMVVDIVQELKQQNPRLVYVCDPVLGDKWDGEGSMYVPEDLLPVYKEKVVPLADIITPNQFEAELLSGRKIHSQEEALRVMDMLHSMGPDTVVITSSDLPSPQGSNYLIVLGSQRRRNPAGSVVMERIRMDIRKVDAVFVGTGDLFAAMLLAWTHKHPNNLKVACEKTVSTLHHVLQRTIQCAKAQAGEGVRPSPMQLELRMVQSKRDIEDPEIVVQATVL
inactive: lapatinib -0.026 | pictilisib 0.014 | crizotinib 0.004 | [1] -0.134 | duvelisib 0.041 | gandotinib 0.109 | tozasertib -0.014 | doramapimod -0.072 | bafetinib 0.046 | [2] 0.083 | nilotinib 0.123 | [3] -0.031 | dasatinib 0.005 | [4] 0.055 | [5] -0.003 | quisinostat -0.03 | tipifarnib 0.012 | [6] -0.008 | [7] -0.008 | [8] -0.023

PWP2 (UniProt Q15269)
UniProt Q15269, sequence (Q15269 whole entry, looked up): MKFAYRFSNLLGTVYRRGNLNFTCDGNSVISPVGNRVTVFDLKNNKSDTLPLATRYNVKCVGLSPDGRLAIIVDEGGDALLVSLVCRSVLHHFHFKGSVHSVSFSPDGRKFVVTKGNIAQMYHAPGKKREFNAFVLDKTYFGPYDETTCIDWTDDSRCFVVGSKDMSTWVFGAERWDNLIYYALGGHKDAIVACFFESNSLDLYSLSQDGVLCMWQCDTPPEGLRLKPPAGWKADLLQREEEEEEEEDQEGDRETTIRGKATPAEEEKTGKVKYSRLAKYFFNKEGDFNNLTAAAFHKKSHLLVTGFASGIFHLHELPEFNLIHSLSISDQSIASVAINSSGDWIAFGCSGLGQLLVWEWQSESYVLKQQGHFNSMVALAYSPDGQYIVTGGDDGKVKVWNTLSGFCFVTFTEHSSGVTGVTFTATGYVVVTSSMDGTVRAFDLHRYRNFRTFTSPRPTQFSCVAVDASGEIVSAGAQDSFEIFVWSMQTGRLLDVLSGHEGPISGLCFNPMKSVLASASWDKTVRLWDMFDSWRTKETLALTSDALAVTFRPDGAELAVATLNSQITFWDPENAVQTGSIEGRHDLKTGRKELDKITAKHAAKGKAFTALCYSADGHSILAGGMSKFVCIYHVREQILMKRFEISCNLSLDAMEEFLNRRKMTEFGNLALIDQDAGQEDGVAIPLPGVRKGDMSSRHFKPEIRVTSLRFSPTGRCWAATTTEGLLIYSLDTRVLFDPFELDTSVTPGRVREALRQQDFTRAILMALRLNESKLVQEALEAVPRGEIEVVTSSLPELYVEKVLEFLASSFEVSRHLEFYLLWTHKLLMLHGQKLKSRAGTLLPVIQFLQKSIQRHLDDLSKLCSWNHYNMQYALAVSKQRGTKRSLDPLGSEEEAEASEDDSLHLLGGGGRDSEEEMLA
inactive: lapatinib -0.017 | pictilisib -0.012 | crizotinib 0.001 | [1] -0.016 | duvelisib 0.005 | gandotinib -0.075 | tozasertib -0.013 | doramapimod -0.017 | bafetinib -0.023 | [2] 0.029 | nilotinib 0.016 | [3] -0.006 | dasatinib -0.033 | [4] -0.032 | [5] -0.023 | quisinostat -0.056 | tipifarnib 0.004 | [6] 0.036 | [7] -0.022 | [8] 0.011

PTPN23 (UniProt Q9H3S7)
UniProt Q9H3S7, sequence (Q9H3S7 whole entry, looked up): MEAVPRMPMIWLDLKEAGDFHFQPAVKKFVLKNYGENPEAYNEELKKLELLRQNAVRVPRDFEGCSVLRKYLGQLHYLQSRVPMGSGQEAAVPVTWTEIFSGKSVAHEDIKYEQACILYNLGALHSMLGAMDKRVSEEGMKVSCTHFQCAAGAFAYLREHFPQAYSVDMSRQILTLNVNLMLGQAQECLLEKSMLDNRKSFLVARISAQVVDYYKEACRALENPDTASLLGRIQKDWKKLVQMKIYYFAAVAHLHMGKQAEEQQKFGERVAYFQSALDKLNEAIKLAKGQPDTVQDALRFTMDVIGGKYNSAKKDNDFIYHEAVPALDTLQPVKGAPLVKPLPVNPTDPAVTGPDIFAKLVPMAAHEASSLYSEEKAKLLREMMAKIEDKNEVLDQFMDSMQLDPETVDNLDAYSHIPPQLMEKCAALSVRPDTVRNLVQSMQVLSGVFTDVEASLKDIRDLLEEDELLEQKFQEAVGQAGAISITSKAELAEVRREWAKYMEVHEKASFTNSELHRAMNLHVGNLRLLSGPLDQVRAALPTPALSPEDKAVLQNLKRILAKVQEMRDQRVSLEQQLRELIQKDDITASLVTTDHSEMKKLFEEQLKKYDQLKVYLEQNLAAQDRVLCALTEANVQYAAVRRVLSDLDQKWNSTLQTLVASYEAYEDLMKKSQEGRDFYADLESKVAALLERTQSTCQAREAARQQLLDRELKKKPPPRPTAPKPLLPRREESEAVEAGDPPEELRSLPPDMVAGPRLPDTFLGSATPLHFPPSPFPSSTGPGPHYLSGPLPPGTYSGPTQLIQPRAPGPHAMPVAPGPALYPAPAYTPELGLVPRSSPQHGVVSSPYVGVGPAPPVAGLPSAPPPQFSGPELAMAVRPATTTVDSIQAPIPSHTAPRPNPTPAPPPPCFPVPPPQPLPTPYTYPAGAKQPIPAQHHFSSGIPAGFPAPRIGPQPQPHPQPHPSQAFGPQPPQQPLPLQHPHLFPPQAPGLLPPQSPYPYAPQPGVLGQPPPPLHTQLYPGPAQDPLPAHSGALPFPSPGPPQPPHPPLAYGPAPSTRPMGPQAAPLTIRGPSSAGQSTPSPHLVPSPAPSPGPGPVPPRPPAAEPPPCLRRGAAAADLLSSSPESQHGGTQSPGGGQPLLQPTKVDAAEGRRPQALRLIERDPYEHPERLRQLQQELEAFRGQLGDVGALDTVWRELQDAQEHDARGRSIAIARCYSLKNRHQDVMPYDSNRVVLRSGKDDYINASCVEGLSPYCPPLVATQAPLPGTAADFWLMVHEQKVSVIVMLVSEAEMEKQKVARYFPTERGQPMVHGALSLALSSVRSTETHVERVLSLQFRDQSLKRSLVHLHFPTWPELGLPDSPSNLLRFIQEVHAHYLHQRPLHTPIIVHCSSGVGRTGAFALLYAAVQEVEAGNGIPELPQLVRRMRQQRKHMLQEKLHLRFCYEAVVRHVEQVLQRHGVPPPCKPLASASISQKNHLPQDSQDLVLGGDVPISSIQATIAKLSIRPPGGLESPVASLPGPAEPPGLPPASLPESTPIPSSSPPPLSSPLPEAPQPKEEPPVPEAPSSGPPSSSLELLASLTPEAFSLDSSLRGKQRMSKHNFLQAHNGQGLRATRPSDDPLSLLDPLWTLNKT
inactive: lapatinib 0.003 | pictilisib -0.028 | crizotinib -0.014 | [1] 0.005 | duvelisib -0.023 | gandotinib -0.031 | tozasertib 0.013 | doramapimod 0.016 | bafetinib -0.032 | [2] 0.023 | nilotinib -0.003 | [3] -0.029 | dasatinib -0.034 | [4] -0.002 | [5] 0.01 | quisinostat 0.002 | tipifarnib 0 | [6] 0.024 | [7] 0.025 | [8] 0.005

PCBD2 (UniProt Q9H0N5)
UniProt Q9H0N5, sequence (Q9H0N5 whole entry, looked up): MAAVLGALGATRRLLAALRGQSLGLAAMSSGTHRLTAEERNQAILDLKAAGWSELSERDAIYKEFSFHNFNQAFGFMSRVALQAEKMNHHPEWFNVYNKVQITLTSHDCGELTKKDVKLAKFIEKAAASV
inactive: lapatinib -0.014 | pictilisib -0.009 | crizotinib -0.051 | duvelisib 0.028 | gandotinib 0.141 | tozasertib 0.031 | doramapimod 0.008 | bafetinib -0.063 | [2] 0.096 | nilotinib 0.01 | [3] -0.045 | dasatinib 0.011 | [4] -0.063 | [5] 0.051 | quisinostat -0.08 | tipifarnib -0.101 | [6] 0.033 | [7] 0.069 | [8] -0.066
active: [1] -0.228

PLEKHO2 (UniProt Q8TD55)
active: [8] 0.873
inactive: lapatinib 0.045 | pictilisib 0.184 | crizotinib 0.057 | [1] 0.039 | duvelisib 0.062 | gandotinib -0.018 | tozasertib -0.137 | doramapimod 0.005 | bafetinib -0.193 | [2] 0.07 | nilotinib 0.207 | [3] -0.237 | dasatinib -0.096 | [4] 0.118 | [5] -0.039 | quisinostat 0.062 | tipifarnib -0.192 | [6] 0.068 | [7] -0.071
